# Data published in article PMC7862700, “An all-to-all approach to the identification of sequence-specific readers for epigenetic DNA modifications on cytosine”.
# Tests used:
# Assay in all cases: DAPPL (digital affinity profiling via proximity ligation, sequencing); 10 mM Tris-HCl pH 7.5, 50 mM NaCl, 1 mM DTT, 4% glycerol, room temperature, 30 min; GST-TFs on glutathione beads, 16-mer random dsDNA library, 0.1% formaldehyde crosslink after washing; high values mean tight binding
# FEV = target: T1, FEV (Homo sapiens, UniProt Q99581 1-238); conditions: protein: recombinant; tags: N-terminal GST; dsDNA, one strand shown
# T1 sequence: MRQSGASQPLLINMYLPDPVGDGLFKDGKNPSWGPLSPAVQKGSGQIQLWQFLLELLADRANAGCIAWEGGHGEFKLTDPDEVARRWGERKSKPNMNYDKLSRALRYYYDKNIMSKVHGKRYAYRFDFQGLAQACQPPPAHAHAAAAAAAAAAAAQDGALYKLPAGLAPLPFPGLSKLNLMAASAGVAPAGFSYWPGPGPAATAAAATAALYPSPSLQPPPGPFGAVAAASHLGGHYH
# Summary of the method: (§1)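 Binding signal is each hexamer's read frequency for a factor divided by its frequency in the tag-only sample. The factors were GST-fused human transcription factors from yeast, captured on glutathione beads, DNA-barcoded and pooled with that sample. Pools were incubated with 200 nmole of a random double-stranded 16-mer DNA library in Tris/NaCl/DTT/glycerol buffer at room temperature for 30 min, then washed, crosslinked with 0.1% formaldehyde, proximity-ligated with BsaI/T4 ligase (1 h, 37 °C), PCR-amplified and sequenced on an Illumina NextSeq500.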
# ETV5 = ETV5 (Homo sapiens, UniProt P41161 1-510); conditions: protein: recombinant; tags: N-terminal GST; dsDNA, one strand shown
# Sequence of ETV5 (P41161 whole entry): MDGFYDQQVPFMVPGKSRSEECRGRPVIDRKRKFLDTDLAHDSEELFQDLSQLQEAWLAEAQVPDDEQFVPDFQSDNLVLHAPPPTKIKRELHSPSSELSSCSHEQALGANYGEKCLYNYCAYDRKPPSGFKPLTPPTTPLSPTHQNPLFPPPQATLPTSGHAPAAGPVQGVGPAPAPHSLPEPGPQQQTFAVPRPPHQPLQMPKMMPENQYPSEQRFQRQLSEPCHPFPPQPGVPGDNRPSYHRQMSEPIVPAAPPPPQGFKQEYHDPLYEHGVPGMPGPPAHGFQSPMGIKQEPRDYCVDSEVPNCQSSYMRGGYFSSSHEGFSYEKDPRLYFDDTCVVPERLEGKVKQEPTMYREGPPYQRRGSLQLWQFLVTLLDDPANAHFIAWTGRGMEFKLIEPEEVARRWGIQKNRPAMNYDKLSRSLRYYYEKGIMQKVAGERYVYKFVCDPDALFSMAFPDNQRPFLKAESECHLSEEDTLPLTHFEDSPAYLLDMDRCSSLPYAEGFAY
# Summary of the method: as §1
# HSF1 = HSF1 (Homo sapiens, UniProt Q00613 1-529); conditions: protein: recombinant; tags: N-terminal GST; chain copies: 3; dsDNA, one strand shown
# Sequence of HSF1 (Q00613 whole entry): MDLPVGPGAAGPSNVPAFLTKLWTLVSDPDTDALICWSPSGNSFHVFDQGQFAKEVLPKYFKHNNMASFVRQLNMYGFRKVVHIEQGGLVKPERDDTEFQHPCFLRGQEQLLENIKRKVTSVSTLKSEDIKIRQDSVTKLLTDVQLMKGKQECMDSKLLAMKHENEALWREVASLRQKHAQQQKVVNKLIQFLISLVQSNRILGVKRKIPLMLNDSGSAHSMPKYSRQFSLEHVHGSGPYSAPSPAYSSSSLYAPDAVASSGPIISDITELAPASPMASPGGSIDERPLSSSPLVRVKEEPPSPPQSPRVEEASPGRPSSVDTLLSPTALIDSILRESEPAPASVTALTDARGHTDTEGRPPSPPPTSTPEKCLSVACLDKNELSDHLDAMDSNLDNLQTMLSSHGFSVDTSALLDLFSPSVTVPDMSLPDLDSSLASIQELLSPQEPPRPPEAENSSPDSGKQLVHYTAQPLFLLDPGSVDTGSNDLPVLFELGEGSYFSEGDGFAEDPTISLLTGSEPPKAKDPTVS
# Summary of the method: as §1
# SPIC = target: T2, SPIC (Homo sapiens, UniProt Q8N5J4 1-248); conditions: protein: recombinant; tags: N-terminal GST; dsDNA, one strand shown
# T2 sequence: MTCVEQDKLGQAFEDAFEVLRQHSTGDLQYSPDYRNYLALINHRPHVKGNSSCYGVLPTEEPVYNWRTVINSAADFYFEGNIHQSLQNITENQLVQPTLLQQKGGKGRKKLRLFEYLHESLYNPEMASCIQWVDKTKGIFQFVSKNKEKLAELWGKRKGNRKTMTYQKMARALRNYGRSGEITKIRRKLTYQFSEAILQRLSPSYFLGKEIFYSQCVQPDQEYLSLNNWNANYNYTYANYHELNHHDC
# Summary of the method: as §1
# ELF4 = ELF4 (Homo sapiens, UniProt Q99607 1-663); conditions: protein: recombinant; tags: N-terminal GST; dsDNA, one strand shown
# Sequence of ELF4 (Q99607 whole entry): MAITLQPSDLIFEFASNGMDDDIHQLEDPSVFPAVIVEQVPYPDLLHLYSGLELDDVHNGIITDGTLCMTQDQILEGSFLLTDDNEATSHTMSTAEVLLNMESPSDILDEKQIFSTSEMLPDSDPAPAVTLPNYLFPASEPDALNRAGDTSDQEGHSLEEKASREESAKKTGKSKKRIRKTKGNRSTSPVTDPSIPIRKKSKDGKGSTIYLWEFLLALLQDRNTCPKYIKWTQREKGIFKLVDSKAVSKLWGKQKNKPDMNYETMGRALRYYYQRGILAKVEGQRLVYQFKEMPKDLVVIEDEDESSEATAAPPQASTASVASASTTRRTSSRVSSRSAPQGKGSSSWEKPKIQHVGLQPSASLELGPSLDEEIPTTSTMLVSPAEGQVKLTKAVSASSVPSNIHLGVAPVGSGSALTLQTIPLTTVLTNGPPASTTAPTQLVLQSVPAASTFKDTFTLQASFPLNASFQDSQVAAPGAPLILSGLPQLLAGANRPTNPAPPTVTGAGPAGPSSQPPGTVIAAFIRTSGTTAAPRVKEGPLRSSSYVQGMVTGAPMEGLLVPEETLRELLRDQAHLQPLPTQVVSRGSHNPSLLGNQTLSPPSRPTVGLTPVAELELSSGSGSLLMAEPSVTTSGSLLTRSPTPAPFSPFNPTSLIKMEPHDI
# Summary of the method: as §1
# ELK4 = target: T3, ELK4 (Homo sapiens, UniProt P28324-2 1-405); conditions: protein: recombinant; tags: N-terminal GST; dsDNA, one strand shown
# T3 sequence: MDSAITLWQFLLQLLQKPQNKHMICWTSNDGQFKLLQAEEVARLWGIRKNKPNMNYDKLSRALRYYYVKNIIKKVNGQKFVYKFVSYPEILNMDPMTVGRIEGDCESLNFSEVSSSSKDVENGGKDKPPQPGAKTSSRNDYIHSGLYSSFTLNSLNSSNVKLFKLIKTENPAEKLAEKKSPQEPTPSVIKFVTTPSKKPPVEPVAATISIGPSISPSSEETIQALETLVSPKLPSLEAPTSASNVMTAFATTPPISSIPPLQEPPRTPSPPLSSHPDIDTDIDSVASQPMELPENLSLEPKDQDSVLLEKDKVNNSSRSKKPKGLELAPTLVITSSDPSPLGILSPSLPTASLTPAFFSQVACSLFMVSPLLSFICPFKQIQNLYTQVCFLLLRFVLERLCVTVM
# Summary of the method: as §1
# ETV2 = target: T4, ETV2 (Homo sapiens, UniProt O00321 1-342); conditions: protein: recombinant; tags: N-terminal GST; dsDNA, one strand shown
# T4 sequence: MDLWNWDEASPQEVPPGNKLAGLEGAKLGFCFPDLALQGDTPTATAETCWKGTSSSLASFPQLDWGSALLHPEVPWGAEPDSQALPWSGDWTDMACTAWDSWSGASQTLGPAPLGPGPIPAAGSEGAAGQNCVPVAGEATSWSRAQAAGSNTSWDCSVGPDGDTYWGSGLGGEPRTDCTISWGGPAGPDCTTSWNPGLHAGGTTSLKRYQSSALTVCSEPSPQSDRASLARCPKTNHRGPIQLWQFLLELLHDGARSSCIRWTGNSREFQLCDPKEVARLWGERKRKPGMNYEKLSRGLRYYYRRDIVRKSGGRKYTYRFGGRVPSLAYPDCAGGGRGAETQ
# Summary of the method: as §1
# ELF3 = target: T5, ELF3 (Homo sapiens, UniProt P78545 1-371); conditions: protein: recombinant; tags: N-terminal GST; dsDNA, one strand shown
# T5 sequence: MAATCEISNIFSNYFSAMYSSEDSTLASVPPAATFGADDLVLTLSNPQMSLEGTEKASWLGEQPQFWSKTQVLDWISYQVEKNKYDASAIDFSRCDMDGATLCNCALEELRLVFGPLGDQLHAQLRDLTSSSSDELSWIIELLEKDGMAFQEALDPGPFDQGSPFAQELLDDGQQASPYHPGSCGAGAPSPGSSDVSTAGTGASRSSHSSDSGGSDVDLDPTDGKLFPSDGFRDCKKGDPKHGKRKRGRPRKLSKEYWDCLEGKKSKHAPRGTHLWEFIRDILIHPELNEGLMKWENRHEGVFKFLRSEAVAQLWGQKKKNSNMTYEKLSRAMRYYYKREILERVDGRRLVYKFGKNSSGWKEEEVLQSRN
# Summary of the method: as §1
# CRX = CRX (Homo sapiens, UniProt O43186 1-299); conditions: protein: recombinant; tags: N-terminal GST; dsDNA, one strand shown
# Sequence of CRX (O43186 whole entry): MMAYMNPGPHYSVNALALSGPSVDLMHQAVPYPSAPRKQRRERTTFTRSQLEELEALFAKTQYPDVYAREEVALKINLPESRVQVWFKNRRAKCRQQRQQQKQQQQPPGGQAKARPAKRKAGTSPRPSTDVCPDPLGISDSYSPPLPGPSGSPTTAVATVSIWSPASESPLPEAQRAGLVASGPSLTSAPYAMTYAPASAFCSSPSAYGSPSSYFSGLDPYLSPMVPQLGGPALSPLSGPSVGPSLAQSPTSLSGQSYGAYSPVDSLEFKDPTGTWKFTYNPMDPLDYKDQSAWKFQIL
# Summary of the method: as §1
# ETV1 = ETV1 (Homo sapiens, UniProt P50549 1-477); conditions: protein: recombinant; tags: N-terminal GST; dsDNA, one strand shown
# Sequence of ETV1 (P50549 whole entry): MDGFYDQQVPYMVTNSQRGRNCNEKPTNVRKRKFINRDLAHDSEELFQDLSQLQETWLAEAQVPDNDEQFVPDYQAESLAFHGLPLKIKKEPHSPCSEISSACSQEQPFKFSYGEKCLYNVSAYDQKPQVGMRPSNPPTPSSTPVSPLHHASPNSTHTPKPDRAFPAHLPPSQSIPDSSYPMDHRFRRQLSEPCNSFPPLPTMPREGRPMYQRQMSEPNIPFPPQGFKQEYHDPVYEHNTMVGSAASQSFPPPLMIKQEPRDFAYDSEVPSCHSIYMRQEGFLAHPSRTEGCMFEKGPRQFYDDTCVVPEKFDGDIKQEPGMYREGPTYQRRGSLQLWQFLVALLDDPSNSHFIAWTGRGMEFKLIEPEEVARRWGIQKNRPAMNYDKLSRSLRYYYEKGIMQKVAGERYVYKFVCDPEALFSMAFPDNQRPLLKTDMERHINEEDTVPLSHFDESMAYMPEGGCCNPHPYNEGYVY
# Summary of the method: as §1
# ERF = target: T6, ERF (Homo sapiens, UniProt P50548 1-548); conditions: protein: recombinant; tags: N-terminal GST; dsDNA, one strand shown
# T6 sequence: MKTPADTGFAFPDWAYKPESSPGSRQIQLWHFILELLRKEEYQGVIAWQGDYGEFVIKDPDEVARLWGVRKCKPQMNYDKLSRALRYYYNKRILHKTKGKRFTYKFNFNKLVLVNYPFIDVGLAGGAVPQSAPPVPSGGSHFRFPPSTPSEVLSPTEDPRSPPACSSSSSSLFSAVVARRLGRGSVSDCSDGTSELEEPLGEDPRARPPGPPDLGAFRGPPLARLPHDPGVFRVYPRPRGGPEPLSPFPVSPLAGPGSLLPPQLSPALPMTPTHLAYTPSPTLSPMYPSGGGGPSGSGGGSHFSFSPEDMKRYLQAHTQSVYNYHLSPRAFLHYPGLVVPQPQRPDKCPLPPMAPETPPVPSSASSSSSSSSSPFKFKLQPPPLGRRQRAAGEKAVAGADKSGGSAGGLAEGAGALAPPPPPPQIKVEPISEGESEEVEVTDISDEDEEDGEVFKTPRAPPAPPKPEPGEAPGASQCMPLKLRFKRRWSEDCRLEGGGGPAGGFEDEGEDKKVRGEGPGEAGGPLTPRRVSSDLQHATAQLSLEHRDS
# Summary of the method: as §1
# ETV3L = target: T7, ETV3L (Homo sapiens, UniProt Q6ZN32 1-361); conditions: protein: recombinant; tags: N-terminal GST; dsDNA, one strand shown
# T7 sequence: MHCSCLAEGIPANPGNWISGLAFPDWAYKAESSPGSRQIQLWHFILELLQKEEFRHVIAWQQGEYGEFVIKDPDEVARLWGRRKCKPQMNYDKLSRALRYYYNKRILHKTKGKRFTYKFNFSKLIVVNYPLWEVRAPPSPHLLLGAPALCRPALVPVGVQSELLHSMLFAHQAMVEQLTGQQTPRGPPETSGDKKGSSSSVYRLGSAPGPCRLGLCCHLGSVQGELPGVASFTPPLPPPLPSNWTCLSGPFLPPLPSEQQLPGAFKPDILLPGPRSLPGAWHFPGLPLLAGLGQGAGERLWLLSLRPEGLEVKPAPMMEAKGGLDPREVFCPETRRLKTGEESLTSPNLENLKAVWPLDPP
# Summary of the method: as §1
# ETS2 = target: T8, ETS2 (Homo sapiens, UniProt P15036 1-469); conditions: protein: recombinant; tags: N-terminal GST; dsDNA, one strand shown
# T8 sequence: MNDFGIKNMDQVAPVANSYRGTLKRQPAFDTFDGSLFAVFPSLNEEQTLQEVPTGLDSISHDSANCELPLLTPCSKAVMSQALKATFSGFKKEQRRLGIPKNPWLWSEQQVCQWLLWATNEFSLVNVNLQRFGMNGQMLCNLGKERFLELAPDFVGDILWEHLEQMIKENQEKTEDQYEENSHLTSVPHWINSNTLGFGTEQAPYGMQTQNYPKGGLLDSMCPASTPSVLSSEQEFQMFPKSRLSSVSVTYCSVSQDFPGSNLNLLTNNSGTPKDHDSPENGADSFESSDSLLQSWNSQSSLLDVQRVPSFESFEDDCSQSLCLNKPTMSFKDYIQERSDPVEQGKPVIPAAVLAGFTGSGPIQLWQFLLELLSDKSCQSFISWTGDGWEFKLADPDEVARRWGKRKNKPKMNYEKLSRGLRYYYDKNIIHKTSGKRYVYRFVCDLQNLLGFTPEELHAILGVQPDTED
# Summary of the method: as §1
# SPDEF = target: T9, SPDEF (Homo sapiens, UniProt O95238 1-335); conditions: protein: recombinant; tags: N-terminal GST; dsDNA, one strand shown
# T9 sequence: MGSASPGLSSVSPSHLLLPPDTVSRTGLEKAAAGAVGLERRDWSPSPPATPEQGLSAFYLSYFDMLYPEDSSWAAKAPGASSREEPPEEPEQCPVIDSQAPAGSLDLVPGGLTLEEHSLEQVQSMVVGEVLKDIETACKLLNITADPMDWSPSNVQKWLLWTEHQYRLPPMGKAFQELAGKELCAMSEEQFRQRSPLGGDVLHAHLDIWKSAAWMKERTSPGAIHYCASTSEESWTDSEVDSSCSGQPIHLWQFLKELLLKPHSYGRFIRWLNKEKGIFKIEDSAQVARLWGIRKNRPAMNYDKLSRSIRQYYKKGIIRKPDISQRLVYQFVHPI
# Summary of the method: as §1
# ETV7 = target: T10, ETV7 (Homo sapiens, UniProt Q9Y603 1-341); conditions: protein: recombinant; tags: N-terminal GST; dsDNA, one strand shown
# T10 sequence: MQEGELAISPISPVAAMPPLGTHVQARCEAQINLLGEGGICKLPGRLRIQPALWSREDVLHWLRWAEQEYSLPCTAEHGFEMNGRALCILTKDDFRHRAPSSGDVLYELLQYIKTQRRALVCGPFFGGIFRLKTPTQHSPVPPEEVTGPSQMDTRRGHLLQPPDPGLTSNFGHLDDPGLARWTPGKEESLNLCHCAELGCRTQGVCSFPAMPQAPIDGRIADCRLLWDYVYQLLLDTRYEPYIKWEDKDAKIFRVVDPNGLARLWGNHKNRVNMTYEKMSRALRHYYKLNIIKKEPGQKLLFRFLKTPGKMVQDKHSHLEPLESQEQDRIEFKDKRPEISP
# Summary of the method: as §1
# ELF5 = target: T11, ELF5 (Homo sapiens, UniProt Q9UKW6-2 1-255); conditions: protein: recombinant; tags: N-terminal GST; dsDNA, one strand shown
# T11 sequence: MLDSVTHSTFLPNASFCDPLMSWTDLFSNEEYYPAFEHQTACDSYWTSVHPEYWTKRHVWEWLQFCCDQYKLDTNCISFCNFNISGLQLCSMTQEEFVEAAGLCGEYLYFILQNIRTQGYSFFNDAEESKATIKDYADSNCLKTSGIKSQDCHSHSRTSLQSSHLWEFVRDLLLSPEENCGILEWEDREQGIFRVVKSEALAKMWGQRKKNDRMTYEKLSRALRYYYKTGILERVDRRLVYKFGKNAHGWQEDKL
# Summary of the method: as §1
# ETV3 = target: T12, ETV3 (Homo sapiens, UniProt P41162-2 1-143); conditions: protein: recombinant; tags: N-terminal GST; dsDNA, one strand shown
# T12 sequence: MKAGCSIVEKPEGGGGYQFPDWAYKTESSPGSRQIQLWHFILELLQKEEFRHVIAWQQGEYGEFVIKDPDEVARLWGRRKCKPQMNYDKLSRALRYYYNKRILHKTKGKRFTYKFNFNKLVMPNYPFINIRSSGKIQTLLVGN
# Summary of the method: as §1
# ETV6 = ETV6 (Homo sapiens, UniProt P41212 1-452); conditions: protein: recombinant; tags: N-terminal GST; dsDNA, one strand shown
# Sequence of ETV6 (P41212 whole entry): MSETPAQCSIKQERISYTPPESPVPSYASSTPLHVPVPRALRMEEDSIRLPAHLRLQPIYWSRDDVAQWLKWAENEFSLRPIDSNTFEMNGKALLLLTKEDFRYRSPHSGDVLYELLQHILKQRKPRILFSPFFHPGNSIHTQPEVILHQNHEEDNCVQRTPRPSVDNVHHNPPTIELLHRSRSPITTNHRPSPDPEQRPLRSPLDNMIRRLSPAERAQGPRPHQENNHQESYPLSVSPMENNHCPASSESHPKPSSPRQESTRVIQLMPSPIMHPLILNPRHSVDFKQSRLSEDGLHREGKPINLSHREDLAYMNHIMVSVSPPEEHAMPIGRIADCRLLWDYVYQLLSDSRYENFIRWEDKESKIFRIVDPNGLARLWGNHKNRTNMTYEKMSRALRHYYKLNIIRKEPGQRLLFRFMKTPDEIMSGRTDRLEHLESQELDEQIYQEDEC
# Summary of the method: as §1
sequence,measurement,setting,value
GTTAAC,binding signal,FEV,"1.18 fold enrichment (6-mer frequency, TF over GST control)"
same,binding signal,ETV5,"1.19 fold enrichment (6-mer frequency, TF over GST control)"
same,binding signal,HSF1,"1.02 fold enrichment (6-mer frequency, TF over GST control)"
same,binding signal,SPIC,"1.11 fold enrichment (6-mer frequency, TF over GST control)"
same,binding signal,ELF4,"1.19 fold enrichment (6-mer frequency, TF over GST control)"
same,binding signal,ELK4,"1.25 fold enrichment (6-mer frequency, TF over GST control)"
same,binding signal,ETV2,"1.2 fold enrichment (6-mer frequency, TF over GST control)"
same,binding signal,ELF3,"1.21 fold enrichment (6-mer frequency, TF over GST control)"
same,binding signal,CRX,"1.15 fold enrichment (6-mer frequency, TF over GST control)"
same,binding signal,ETV1,"1.2 fold enrichment (6-mer frequency, TF over GST control)"
same,binding signal,ERF,"1.12 fold enrichment (6-mer frequency, TF over GST control)"
same,binding signal,ETV3L,"1.14 fold enrichment (6-mer frequency, TF over GST control)"
same,binding signal,ETS2,"1.22 fold enrichment (6-mer frequency, TF over GST control)"
same,binding signal,SPDEF,"1.23 fold enrichment (6-mer frequency, TF over GST control)"
same,binding signal,ETV7,"1.24 fold enrichment (6-mer frequency, TF over GST control)"
same,binding signal,ELF5,"1.22 fold enrichment (6-mer frequency, TF over GST control)"
same,binding signal,ETV3,"1.27 fold enrichment (6-mer frequency, TF over GST control)"
same,binding signal,ETV6,"1.18 fold enrichment (6-mer frequency, TF over GST control)"
